Test results reported in PubChem BioAssay AID687016 (The Scripps Research Institute Molecular Screening Center, 2013).
The whole screen tested about 370,000 compounds, of which about 2,800 (0.76%) were called active. Only a selection was taken, and actives are over-represented in it overall. Unmarked numbers belong to inactive results. Rule as the data show it: active = inhibition above about 21%; inactive = the rest.

Target: E3 ubiquitin-protein ligase UHRF1 (Homo sapiens) (UniProt Q96T88)
Assay: UHRF1 methylated DNA binding inhibitors, primary screen, counter-screen for MBD2 inhibitor project, biochemical, TR-FRET, human UHRF1, single concentration (AID 687016);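 also: UHRF1 SRA domain binding a hemimethylated CpG hairpin DNA probe; 0% = median of test compound wells and 100% = reference inhibitor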
Conditions: UHRF1 binding to methylated oligo, at 4.4 µM, active compounds read high

Chain of E3 ubiquitin-protein ligase UHRF1 (Homo sapiens) (Q96T88 whole entry, looked up, the tested form may be a part): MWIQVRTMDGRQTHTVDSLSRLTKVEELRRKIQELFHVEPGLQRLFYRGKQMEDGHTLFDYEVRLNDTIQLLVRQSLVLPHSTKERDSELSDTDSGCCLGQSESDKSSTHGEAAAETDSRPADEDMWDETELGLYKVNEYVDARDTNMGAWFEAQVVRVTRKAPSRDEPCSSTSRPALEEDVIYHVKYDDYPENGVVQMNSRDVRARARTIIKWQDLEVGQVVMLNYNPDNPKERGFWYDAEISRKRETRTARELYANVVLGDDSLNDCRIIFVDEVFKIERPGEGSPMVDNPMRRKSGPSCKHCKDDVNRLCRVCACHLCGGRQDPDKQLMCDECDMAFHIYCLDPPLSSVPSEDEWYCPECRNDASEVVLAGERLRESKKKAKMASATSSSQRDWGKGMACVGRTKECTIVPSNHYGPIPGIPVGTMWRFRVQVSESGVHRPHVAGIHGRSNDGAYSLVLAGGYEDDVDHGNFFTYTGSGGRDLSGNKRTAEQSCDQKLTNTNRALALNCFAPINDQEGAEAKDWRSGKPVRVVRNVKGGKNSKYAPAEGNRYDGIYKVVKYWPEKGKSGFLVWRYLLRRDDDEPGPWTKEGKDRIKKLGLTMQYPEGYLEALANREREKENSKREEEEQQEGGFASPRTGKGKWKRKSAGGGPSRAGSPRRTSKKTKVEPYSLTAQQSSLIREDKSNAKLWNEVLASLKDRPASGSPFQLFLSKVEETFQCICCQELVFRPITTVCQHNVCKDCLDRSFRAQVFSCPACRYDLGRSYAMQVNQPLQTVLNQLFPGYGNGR

SMILES | inhibition
COC(=O)c1ccc2nc(-c3ccc(OC)c(OC)c3)c(Cc3ccccc3)n2c1 | 14.6%
COc1ccc(-c2cc(-c3nnc(SCc4ccc([N+](=O)[O-])cc4)n3N)[nH]n2)cc1 | -1.01%
COC(=O)[C@H](C(C)C)N(CCc1cn(Cc2ccccc2)nn1)S(=O)(=O)c1ccc(F)cc1Br | -0.16%
C=CCOC/C=C/C#CCN(CC=C)Cc1ccc(OC)cc1OC | -1.02%
O=C(NCCCc1ccccc1)C(=O)c1c[nH]c2ccccc12 | -1.59%
COc1ccc(C(=O)CSc2nnc(-c3cnccn3)n2-c2ccc(C)cc2)cc1 | 0.05%
O=C(CN1CCCCC1)NC(=O)Nc1ccccc1F | -2.79%
O=C(NCCC1=CCCCC1)C1CCN(S(=O)(=O)c2ccc(Cl)s2)CC1 | -0.71%
CCOC(=O)CSc1nc(N2CCOCC2)c2c(c1C#N)CC(C(C)C)OC2 (stereo not given) | 1.09%
COc1ccc(C2NC(=O)N(C)C(C)=C2[N+](=O)[O-])cc1 (stereo not given) | 0.56%
O=C(OC12CCCN(C1)/C(=C/c1ccccc1)C2)c1ccco1 (stereo not given) | 3.41%
OCC(CO)(CO)NCc1ccc(-c2ccccc2)cc1 | 24.9% (active)
CN(C)CCNC(=O)Cc1ccc([N+](=O)[O-])cc1 | -0.93%
Cc1nc(CNc2ncnc3ccc(-c4ccc5c(c4)OCO5)cc23)cs1 | -2.89%
CN(C)CCNC(=O)c1ccc(Cl)c2cc3ccccc3nc12 | 30.7% (active)
C=C(C)C#CC(Cc1ccccc1)N(CC1CC1)/C(N)=N/C(=O)OCc1ccccc1 (stereo not given) | -3.18%
CCN(C(=O)[C@@H](C1CC1)[C@@H](O)c1ccc2ccccc2c1)c1ccccc1 | -2.68%
Cc1ccccc1CSc1nnc(CCCCCNC(=O)OC(C)(C)C)o1 | 0.59%
Cc1cc(/C=N/n2cnnc2)c(C)n1-c1ccc2ncccc2c1 | 0.89%
COC(=O)c1ccc2nc(C3CCCCC3)c(Cc3cccc(F)c3)n2c1 | 27.9% (active)
CC(CCN1CCC(C(O)(c2ccccc2)c2ccccc2)CC1)Oc1ccc(C(F)(F)F)cc1 (stereo not given) | 1.26%
O=c1ccc2c(-c3ccccc3S(=O)(=O)O)c3ccc(O)c(O)c3oc-2c1O | 82.5% (active)

SMILES | inhibition
C=CCN1C(=O)[C@@H](CC(=O)NCCCCc2ccccc2)[C@]2(C(=O)OCC)CCCCC/C=C/12 | -1.86%
Cc1ccc(Cn2nnc3c(=O)n(CC(=O)N4CCCCC4)cnc32)cc1 | 0.43%
Cc1cc([N+](=O)[O-])nn1Cc1ccc(F)cc1 | 20.9% (active)
OCc1ccc(-c2ccccc2)c(-c2ccccc2)c1 | -1.66%
O=C1CC[C@@]23CCCN2C(=O)CCC[C@H]3[C@H]1Cc1ccccc1 | 0.21%
C[C@@H]1CN([C@@H](C)CO)C(=O)c2cccc(NC(=O)Nc3cccc4ccccc34)c2O[C@H]1CN(C)S(=O)(=O)c1ccccc1F | -3.8%
C[C@@H]1CN([C@H](C)CO)S(=O)(=O)c2ccc(C#C[C@@H](C)O)cc2O[C@@H]1CN(C)Cc1ccc(-c2ccccc2)cc1 | 0.52%
Cc1ccccc1NC(=O)CN1C(=O)N/C(=C\c2cccn2-c2cccc(C(=O)O)c2)C1=O | 74.8% (active)
Cc1ccc(S(=O)(=O)NCCSC(C)(C)C)cc1 | -0.21%
CCCCNC(=O)C[C@@H]1C(=O)N(CCc2ccc(Cl)cc2)C2=CCCC[C@]21C(=O)OCC | -3.97%
Cn1c(=O)c2c(ncn2CC(=O)N2CCN(c3ccccc3)CC2)n(C)c1=O | -2.46%
C=C1c2c(Cl)ccc(O)c2C(O)=C2C(=O)[C@]3(O)C(O)=C(C(N)=O)C(=O)[C@@H](N(C)C)[C@@H]3[C@@H](O)C12 (stereo not given in full) | 58.9% (active)
O=C(Nc1cc(Cl)cc(Cl)c1)OCCN1CCCC12CCC(c1ccccc1)CC2 (stereo not given) | -2.5%
COC(=O)CC1CCc2cc(C)cc(C(CC(C)C)NC(=O)[C@H](CC(C)C)NC(=O)OCc3ccccc3)c2O1 (stereo not given in full) | 4.14%
O=C(CSc1nc2c(c(=O)[nH]1)CCCC2)N1CCCCC1 | 4.3%
COC(=O)c1cc(S(=O)(=O)N2CCN(c3ccccc3C)CC2)cn1C | -0.14%
Cc1ccc(CSc2nnc(SCC(=O)NN=Cc3cc(Br)ccc3F)s2)cc1 | -0.65%
CCCCOc1ccc(C(=O)NCc2ccco2)cc1 | 25% (active)
COc1ccccc1Cc1c(-c2ccc(Cl)cc2)nc2ccc(Cl)cn12 | -0.13%
COC(=O)c1ccc(CNC(=O)C2CCC(=O)N(Cc3cccc(F)c3)C2)cc1 (stereo not given) | 0.28%
COC(=O)[C@]12C[C@H](CC(=O)NCc3cccc4ccccc34)C(=O)N(CCc3ccc(OC)c(OC)c3)C1=C[C@H](C1CCCC1)O[C@@H]2C | 0%
CC(=O)c1cccc(-c2ccc(CN3C(CC(C)C)C(=O)N(Cc4cn(CC5CCCCC5)nn4)CCS3(=O)=O)cc2)c1 (stereo not given) | 21% (active)

SMILES | inhibition
O=C(Cc1cccs1)NCc1cccc(C(F)(F)F)c1 | 2.41%
O=C(Nc1nc(-c2ccco2)c(-c2ccco2)s1)c1ccco1 | 51.4% (active)
CC(C)CNc1cccc2c1S(=O)(=O)N(Cc1cn(Cc3ccc(Cl)cc3)nn1)Cc1ccccc1O2 | 2.31%
NC1=CC(=O)C(=O)c2cccnc21 | 21.7% (active)
Cc1c(NC(=O)c2cccnc2)c(=O)n(-c2ccccc2)n1C | 23.3% (active)
COC(=O)c1ccc2nc(-c3ccc(Cl)cc3)c(Cc3cccc(F)c3)n2c1 | 10.2%
CCN(CC)C(=O)CC[C@@H]1CC[C@]2(CCCN(S(=O)(=O)C3CCCCC3)C2)O1 | -0.55%
CCCC(=O)OCC(=O)Nc1cc(Cl)ccc1[N+](=O)[O-] | -3.24%
Oc1ccc(N2CCN(C(=S)NCc3ccccc3)CC2)cc1 | 40.4% (active)
C[C@H](C(=O)N(C)c1ccccc1)[C@@H](O)c1ccc(Cl)cc1 | -0.97%
CC(C)(C)N(Cc1ccccc1)C(=O)c1ccncc1 | 1.02%
O=S1(=O)c2c(NCc3ccco3)cccc2Oc2ccccc2CN1Cc1cn(Cc2cccc(C(F)(F)F)c2)nn1 | 3.97%
C=CCN1C(=O)[C@@H](CC(=O)N2CCN(C(=O)c3ccco3)CC2)[C@]2(C(=O)OC)CCCCC=C12 | 1.46%
COC(=O)C12C=C3CC(c4ccccc4)=C3C(=O)N1Cc1[nH]c3ccccc3c1C2 (stereo not given) | -0.85%
COc1ccc(N2CCN(CCNS(=O)(=O)c3ccc(C(C)(C)C)cc3)CC2)cc1 | 0.26%
CCOC(=O)c1ccn(-c2nc(-c3ccco3)cc(C(F)(F)F)n2)n1 | 1.45%
COc1cccc(N2CCN(CC(=O)N(C)Cc3ccc(F)cc3)CC2)c1 | -0.26%
Cc1ccc(OCCC(=O)OCC(=O)N2c3ccccc3NC(=O)C2(C)C)cc1 | 24.6% (active)
Cc1c(NC(=O)c2c([N+](=O)[O-])cnn2C)c(=O)n(-c2ccccc2)n1C | -1.94%
COc1ccc(NC2CCCN(C(=O)c3ccncc3)C2)cc1 (stereo not given) | -3.03%
COc1ccc(NC(=O)CSc2nnc(Cc3ccccc3)c(=O)n2N)cc1 | -3.2%
CN(C)[C@@H]1C(=O)C(C(N)=O)=C(O)[C@@]2(O)C(=O)C3=C(O)c4c(O)ccc(Cl)c4[C@@H](O)[C@H]3C[C@@H]12 | 35.1% (active)

SMILES | inhibition
O=S1(=O)c2ccc(N3CCN(Cc4ccccc4F)CC3)cc2Oc2ccccc2CN1Cc1cn(Cc2ccc(Cl)cc2)nn1 | 3.23%
Cc1ccc(NC(=S)NNC(=O)CSc2nnc(SCc3ccccc3Cl)s2)cc1 | -10.8%
CCCCN1CCN(C(=O)c2ccc3c(c2)NC(=O)C(C)(C)O3)CC1 | 0.61%
CN(CCO)c1cccc2c1S(=O)(=O)N(Cc1cn(Cc3ccc(C(F)(F)F)cc3)nn1)Cc1ccccc1O2 | 1.05%
CC(C)N1CCCCC(NC(=O)C(C)(C)C)C1=O (stereo not given) | -1.29%
O=C(C1CCN(S(=O)(=O)c2ccccc2)CC1)N1CCN(C2CCCCC2)CC1 | -0.54%
CC(C)N(C(=O)Cn1cc(S(=O)(=O)CC(=O)N2CCOCC2)c2ccccc21)C(C)C | 0.05%
COC(=O)[C@H](C(C)C)N1CCc2nnn(Cc3ccc(C)cc3)c2-c2ccccc2S1(=O)=O | -0.67%
CCCCCN1CCCCC(NC(=O)C(C)CCC)C1=O (stereo not given) | -0.32%
COc1cc(/C=C/C(=O)n2cnc3ccccc32)cc(OC)c1OC | 1.6%
COC(=O)c1sc(N)c(C(=O)OC)c1COC(=O)CNS(=O)(=O)c1ccc(C)cc1 | -0.33%
CC(=O)OCCN1CCCC12CCC(c1ccccc1)CC2 (stereo not given) | 0.81%
CN1C[C@]2(C=C3CCCCC3n3c(=O)n(-c4ccccc4)c(=O)n32)N=C1NC(=O)c1ccccc1 (stereo not given in full) | -2.02%
COC(=O)[C@]12C[C@H](CC(=O)NCc3ccccc3)C(=O)N(Cc3ccccc3)C1=C[C@H](COCc1ccccc1)O[C@@H]2C | 3.31%
CCN(CC)C(=O)C(=O)c1cn(CC(=O)NCc2ccc3c(c2)OCO3)c2ccccc12 | 1.9%
Cc1cccc(C(=O)N2CCCC(Nc3ccc(C(C)C)cc3)C2)n1 (stereo not given) | 22.3% (active)
Cc1ccc(NC(=O)Cc2cccc(F)c2)c(S(=O)(=O)N2CCOCC2)c1 | 0.9%
C=C(C)C#CC(Cc1ccccc1)NCC1CC1 (stereo not given) | -0.06%
O=C(CCNC(=O)c1ccc([N+](=O)[O-])cc1)NC1CCCCC1 | -0.33%
